High-throughput results deposited in PubChem BioAssay by several laboratories.
GAA850 FXN act = increases GAA850 frataxin promoter reporter activity; activation, % at 6 µM; AID 540364; 360,000 compounds, 0.56% hits; HEK293 lucGAA850 FXN promoter luciferase reporter, 24 h; percent of 10 µM SAHA response;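 active = activation above the average of all compounds screened plus 3 SD, cutoff fixed separately per campaign, cut at about 7.5% in these data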
HSF1 inh = HSF1 inhibition | NIH3T3-HGL HSE-luciferase, MG132-induced, luminescence 8 h; hits give low values | activity change, negative = inhibition, % at 7.5 µM (by protocol) | 300,000 compounds, 0.77% hits | AID 2098;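 active = more than half of replicate wells show activity change below -50%, luminescence cut by over half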;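 note: luciferase reports HSF-1 transcriptional activity via heat shock element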
AHR act = activates the human aryl hydrocarbon receptor; 320,000 compounds, 2.5% hits; activation, % at 5 µM; P35869; AHR-responsive luciferase reporter cells, luminescence; AID 2796; in the data active = activation above about 47%
Target sequence (P35869 whole entry, looked up): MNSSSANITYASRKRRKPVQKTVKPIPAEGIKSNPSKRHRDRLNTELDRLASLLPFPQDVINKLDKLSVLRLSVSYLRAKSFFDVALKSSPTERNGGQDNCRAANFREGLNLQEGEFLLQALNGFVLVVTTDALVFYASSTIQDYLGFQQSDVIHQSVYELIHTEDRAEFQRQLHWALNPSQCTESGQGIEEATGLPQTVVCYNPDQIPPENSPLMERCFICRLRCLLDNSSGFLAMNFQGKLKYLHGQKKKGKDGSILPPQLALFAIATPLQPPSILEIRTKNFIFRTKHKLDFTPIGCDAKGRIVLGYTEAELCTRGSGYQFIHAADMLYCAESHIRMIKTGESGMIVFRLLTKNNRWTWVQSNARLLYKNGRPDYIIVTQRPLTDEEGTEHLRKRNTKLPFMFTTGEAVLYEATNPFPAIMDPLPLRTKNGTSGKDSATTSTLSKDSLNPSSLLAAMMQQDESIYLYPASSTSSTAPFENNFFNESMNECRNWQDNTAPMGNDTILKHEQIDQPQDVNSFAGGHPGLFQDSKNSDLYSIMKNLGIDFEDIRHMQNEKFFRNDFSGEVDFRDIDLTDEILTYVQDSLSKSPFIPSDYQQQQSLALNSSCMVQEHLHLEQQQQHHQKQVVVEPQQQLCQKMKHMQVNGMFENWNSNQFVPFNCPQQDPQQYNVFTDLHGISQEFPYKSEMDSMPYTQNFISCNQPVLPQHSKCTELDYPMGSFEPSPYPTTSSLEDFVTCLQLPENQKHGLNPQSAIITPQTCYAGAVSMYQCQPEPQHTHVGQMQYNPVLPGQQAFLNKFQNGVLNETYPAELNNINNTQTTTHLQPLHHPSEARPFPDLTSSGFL
HSF-1 act = increases HSF-1 driven luciferase reporter signal. NIH3T3-HGL HSF-1 luciferase reporter, MG132, 8 h; 100% = twice DMSO control signal. activation, % at 9 µM. 300,000 compounds, 1.7% hits;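 active = mean replicate activation of at least 50% with a set share of replicates each reaching 50%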
Of the large screens only hits and unclear results are named; the others gave an inactive call. Rows were chosen to be rich in hits. Some 4.6% of all compounds tested hit in one or more screens of this group.

O=C(Nc1nnc(S(=O)(=O)Nc2ccccc2)s1)c1ccccc1Cl	none
CCCCNC(=O)c1cc2c(-c3ccc(Cl)cc3)nn(C)c2s1	AHR act 50
CC#CC[N+](C)(C)CCCCCCCCCCCC	HSF-1 act 89
O=C1CC(c2cccc([N+](=O)[O-])c2)c2c(ccc3ccccc23)N1 (centres undefined)	HSF-1 act 53
Cc1ccccc1-c1nnc(SCc2ccccc2)o1	HSF-1 act 64
Nc1c(-c2ccc(Cl)cc2)cnc2c(-c3ccccc3)cnn12	none
O=c1oc2ccccc2cc1-c1csc(Nc2nc3c(F)cccc3s2)n1	none
COc1ccccc1NC(=O)C(=O)Nc1ccccn1	HSF-1 act 58.8
CC1(C(=O)NS(=O)(=O)c2ccccc2)CCN1C(=O)C1(c2ccc(Cl)cc2)CCC1 (centres undefined)	none (no result: HSF1 inh, AHR act, HSF-1 act)
CC(=O)c1cccc(-c2ccnc3c2CC(C(=O)NCc2cccs2)O3)c1 (centres undefined)	none (no result: HSF1 inh, AHR act, HSF-1 act)
Cc1ccc(-c2nc3ccccc3o2)cc1NC(=O)c1ccc2c(c1)OCO2	none
C#Cc1cccc(C(=O)N(Cc2cccnc2)CC2CCCN(C3CCCCC3)C2)c1 (centres undefined)	none (no result: HSF1 inh, AHR act, HSF-1 act)
Cc1ccc(S(=O)(=O)NCCc2nnc3ccc(SCC(=O)Nc4nc5ccccc5s4)nn23)cc1	none (no result: GAA850 FXN act)
O=C(CCNc1ccc(Br)cc1)c1cccc([N+](=O)[O-])c1	HSF-1 act 66
COCCn1c(=O)[nH]c2cc(C(=O)N3CCN(c4cccc(Cl)c4)CC3)ccc2c1=O	HSF-1 act 53
COc1ccccc1CNC(=O)C1CCC(CNS(=O)(=O)c2cccs2)CC1 (centres undefined)	none
CC1Cc2ccccc2N1C(=O)CSc1ncc(-c2ccc(F)cc2)n1C (centres undefined)	HSF-1 act 67
CC[n+]1c(/C=C2\C=C(C)CC(C)(C)C2)sc2ccccc21	HSF-1 act 85
Cc1ccc(-n2nc3c(=O)n(C(C)C(=O)NCc4ccccc4Cl)nc(C)c3c2C)cc1 (centres undefined)	HSF-1 act 68.6
Cc1ccccc1CO/N=C/c1[nH]ncc1Br	HSF1 inh -85
COc1ccc(N(/N=C2\Sc3ccccc3C2=O)C(C)=O)cc1	HSF-1 act 60 (no result: AHR act)
Cc1cc(Cl)ccc1NC(=O)C1COc2ccccc2O1 (centres undefined)	HSF-1 act 52.8
CCN1CCN(c2ccc(NC(=O)c3ccc(OC)c(S(=O)(=O)N4CCCC4)c3)cc2)CC1	none (no result: HSF1 inh, HSF-1 act)
Cc1cccc(/C=N\NC(=O)c2csnn2)c1	AHR act 70.4, HSF-1 act inconclusive
C[C@]1(C(=O)NCCCNc2ncc(C(F)(F)F)cc2Cl)C=C[C@@H](Cc2ccccc2)N1C(=O)c1ccccc1	none
Cc1ccccc1-n1nc(C)c2cc(C(=O)N3CCN(S(=O)(=O)c4ccc(Cl)cc4)CC3)sc21	none
O=[N+]([O-])c1ccccc1N/N=C/c1c[nH]c2ccccc12	AHR act 73, HSF-1 act 150
O=[N+]([O-])c1ccc(N2CCCCCC2)c([N+](=O)[O-])c1	HSF-1 act 77
Fc1ccc(-c2nc3c(Cl)cc(C(F)(F)F)cn3c2Cl)cc1	none
S=C(NCc1ccccc1)NCC1COc2ccccc2O1 (centres undefined)	none
CC(=O)N1CCN(C(=O)C2(NC(=O)Nc3cccc(F)c3)CCCCC2)CC1	none
Cn1c(SCC(=O)NC2CCCCCC2)nnc1-c1ccco1	none
CN(C)c1ccc(/C=C2/NC(=O)NC2=O)cc1	AHR act 108
Cc1ccc(/C(N)=N/OC(=O)CSc2ccccc2)cc1	HSF-1 act 62
CCCc1ccc2oc(C(=O)NCCc3nc(C(=O)OCC)cs3)c(C)c2c1	none (no result: AHR act)
CCCc1nc(SCC(=O)NC2CC2)c2c(C)c(C)sc2n1	none
CCN(CC)S(=O)(=O)c1ccc(OC)c(NC(=O)/C=C/c2ccco2)c1	none
Cc1cccc2c(N=NC(=O)C(C)n3cnc4ccccc4c3=O)c(O)[nH]c12 (centres undefined)	none
Cc1ccc2oc(-c3cccc(NC(=S)NC(=O)/C=C/c4ccco4)c3)nc2c1	AHR act 67
COCCn1c(SCC(=O)Nc2ccc(NC(C)=O)cc2)nc2c([nH]c3ccccc32)c1=O	AHR act 74
COc1ccc(NC(=O)CNC(=O)Cc2ccccc2)cc1	none
CC(Oc1ccccc1)C(=O)Nc1ccccc1O (centres undefined)	AHR act 49.5
COc1ccccc1-c1sc2cc3c(cc2c1-c1ccc(O)cc1)OCO3	none (no result: HSF1 inh, HSF-1 act)
COC(=O)NNC(=O)COc1ccc(Cl)cc1	none
O=C(CCNC(=O)c1ccc([N+](=O)[O-])cc1)NCCc1ccc(Cl)cc1	none
O=C(NC1CCCCCC1)C1CCN(S(=O)(=O)c2ccccc2)CC1	HSF-1 act 55.3
CCOC(=O)c1sc(NC(=O)Nc2cccc(Cl)c2)cc1C	none
Cc1ccc(C#N)c(SCC(=O)Nc2nccs2)n1	AHR act 62.8
COc1ccc2cc(C(=O)C3CCCN(C(=O)c4cccnc4)C3)ccc2c1 (centres undefined)	none
Cc1[nH]c2ccccc2c1/C=N/NC(=O)c1ccc(N)cc1	none
COc1ccc(OCc2nnnn2-c2ccccc2)cc1	HSF-1 act 55
COc1ccccc1C(=O)N/N=C/c1c[nH]c2ccccc12	none
COc1cccc(/C=N/n2c(-c3n[nH]c4c3CCC4)n[nH]c2=S)c1O	none
COc1ccc(C2/C=C\CN(C(=O)Nc3ccc(C(F)(F)F)cc3)CC(=O)N2Cc2ccc(F)cc2)cc1 (centres undefined)	none (no result: HSF-1 act)
COc1cc(NC(=O)CSc2nc(C)cs2)cc(OC)c1	HSF1 inh -81
COCCn1c(=O)[nH]c2cc(C(=O)NC3CCCCCC3)ccc2c1=O	HSF1 inh -72
Cc1ccc(S(=O)(=O)NCCN2CCOCC2)c(C)c1	none
COC(=O)c1cccnc1NC(=S)NNC(=O)c1ccncc1	none
O=C(CSc1nnc(-c2ccccc2F)n1C1CC1)Nc1ccc2[nH]c(=O)[nH]c2c1	none
Cn1ncc(Br)c1C(=O)N1CCOCC1	HSF-1 act 55
Cc1ccc(S(=O)(=O)NCC(=O)OCC(=O)N2CC(=O)Nc3ccccc32)cc1	none (no result: HSF1 inh, HSF-1 act)
CCn1c(SCC(=O)NCC2CCCO2)nnc1-c1ccccc1OC (centres undefined)	none (no result: HSF1 inh, HSF-1 act)
CN(CCn1ccnc1)Cc1cn(-c2ccccc2)nc1-c1ccc2c(c1)OCO2	AHR act 55
COc1ccc(CCNC(=O)CN2CCN(Cc3ccccc3F)C2=O)cc1OC	HSF1 inh -74.0
COc1cccc(C(=O)Nc2ccc(NC(=O)C3CC=CCC3C(=O)O)cc2)c1 (centres undefined)	HSF1 inh -51.8
O=c1[nH]cnc2scc(-c3ccc(-c4ccccc4)cc3)c12	HSF-1 act 58
CCOC(=O)c1cc(C#N)c(NCc2ccccc2)nc1C	HSF1 inh -72
O=C1c2cccc3c([N+](=O)[O-])ccc(c23)C(=O)N1O	HSF-1 act 51.8
O=C(CN1CCS(=O)(=O)CC1)N/N=C/c1cccc(C(F)(F)F)c1	none
N#CCN(N=Nc1ccccc1)c1ccccc1	none
N=C1SCC(=O)N1c1nc(-c2ccccc2)cs1	none
CC(=O)NC(c1ccc(C(C)C)cc1)c1ccc2cccnc2c1O (centres undefined)	HSF1 inh -52
COc1ccc(CCNc2oc(Cc3cccc4ccccc34)nc2C#N)cc1OC	none
Cc1ccccc1C(=O)Nc1nnc(CC(=O)N/N=C/c2cn(Cc3ccccc3)c3ccccc23)s1	none
CNC(=O)c1[nH]cnc1C(=O)NCC(=O)OCc1ccccc1	none
CCOC(=O)c1cn[nH]c1NC(=S)Nc1ccc(OC)cc1	HSF1 inh -54
Cc1cccc(NC(=O)c2cccc(C(=O)Nc3cccc(C)n3)c2)n1	AHR act 50
O=S(=O)(Nc1ncnc2sc3c(c12)CCC3)c1cc(F)ccc1F	none
